“And” between values parts separate entries of the source, which are not always exact repeats. Equal entries are not always repeated. A number with no mark means an inactive call. Results filed as inconclusive are left out. Entries that show only a call come without a potency. The source made the active and inactive calls. Unless noted, the call rests on the fitted dose curve; in most records, active means well fitted curve in the direction sought with a large enough effect; inconclusive means small, poorly fitted or top-dose-only effect, or another doubt; inactive means no such curve, though single readings can be large; an effect the other way counts as inactive or inconclusive.
Assays:
[1] = Cellular Toxicity (caspase-3) SHSY5Y (AID 657)
In short: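 SH-SY5Y human neuroblastoma cells (1500/well) were treated with compounds for 16 h at 37 °C, then Caspase-Glo 3/7 luminescence was read after 1 h at room temperature. Data normalized to DMSO and 10 uM staurosporine; AC50 from Hill fits.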

[2] = Cellular Toxicity (caspase-3) SK-N-SH (AID 661)
In short: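 Human SK-N-SH neuroblastoma cells, 1500/well, were exposed to compounds for 16 hours at 37 °C. Caspase-Glo 3/7 luminescence was normalized to DMSO (basal) and 10 uM staurosporine (100%), and AC50 came from a Hill fit.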

[3] = Cellular Toxicity (caspase-3) NIH 3T3 (AID 666);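 further: caspase signal read after 16 h compound exposure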
In short: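 Mouse NIH 3T3 fibroblasts (1000/well) treated 16 h at 37 C; caspase-3/7 activity measured by Caspase-Glo 3/7 luminescence after 20 min. Normalized to DMSO and 100 uM tamoxifen; AC50 from Hill fits.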

[4] = MultiTox-Fluor Cytotoxicity Assay - LYMP1-001 - Live Cells (AID 947); further: potency means the concentration at half of the fitted maximal effect
[5] = MultiTox-Fluor Cytotoxicity Assay - LYMP1-002 - Dead Cells (AID 960); further: nearly all actives have a fitted effect of over 60% in size; further: potency means the concentration at half of the fitted maximal effect
In short: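 Human lymphoblastoid LYMP1-002 cells, 2500/well, treated 16 h at 37 C; dead-cell protease cleavage of bis-AAF-R110 read by fluorescence (485/520); normalized to DMSO and 15 uM tetraoctylammonium bromide; AC50 from Hill fit.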

[6] = Cell Viability - LYMP2-004 (AID 966); further: nearly all actives have a fitted effect of over 65% in size; further: potency means the concentration at half of the fitted maximal effect
In short: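 Lymphoblastoid LYMP2-004 cells, 2500 per well, were preincubated for 5 hr and then treated with compound for 24 h at 37 C in complete medium. Viability was read as cellular ATP by CellTiter-Glo luminescence, and AC50 values were taken from Hill fits to concentration-response data.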

[7] = Cell Viability - LYMP2-005 (AID 967); further: potency means the concentration at half of the fitted maximal effect
In short: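 CellTiter-Glo luminescence (cellular ATP) read-out; LYMP2-005 lymphoblastoid cells, 2500/well, 5 h pre-incubation, then 24 h compound exposure at 37 C in complete medium. Tetraoctylammonium bromide positive control; AC50 by standard Hill fit.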

[8] = Cell Viability - LYMP2-009 (AID 968); further: nearly all actives have a fitted effect of over 55% in size; further: potency means the concentration at half of the fitted maximal effect
[9] = Cell Viability - LYMP2-008 (AID 980); further: nearly all actives have a fitted effect of over 60% in size; further: potency means the concentration at half of the fitted maximal effect
In short: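 LYMP2-008 lymphoblastoid cells (2500/well) plated 5 h, then treated 24 h at 37 C in complete medium. Viability read as intracellular ATP by CellTiter-Glo luminescence after 30 min at room temperature; AC50 from Hill fits.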

[10] = target: Glucocorticoid receptor (Homo sapiens) (UniProt P04150); experiment: qHTS assay for small molecule agonists of glucocorticoid receptor signaling (AID 588532; active means well fitted curve in the direction sought with a large enough effect in the signal ratio, with a control signal flat; the % refers to the signal ratio); conditions: HeLa MMTV-bla, beta-lactamase ratio, agonist, 18 h; stronger effect = higher value; percent of dexamethasone control, DMSO zero
In short: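 Agonist-mode qHTS: GRE-driven beta-lactamase in HeLa cells exposed 18 h to titrated compounds (up to 92 uM), then CCF4 ratio read after 2 h at RT; Hill-fitted EC50, efficacy relative to 0.1 uM dexamethasone.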

[11] = target: Vitamin D3 receptor (Homo sapiens) (UniProt P11473); experiment: qHTS assay for small molecule agonists of vitamin D receptor signaling (AID 588543; calls by dose curve)
In short: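 GeneBLAzer VDR-UAS-bla HEK293T cells in 2% charcoal-stripped FBS medium were dosed with compound titrations for 16 h at 37 °C; CCF4 β-lactamase readout (405 nm ex, 460/530 nm em). EC50 and efficacy from Hill fits, normalized to 50 nM calcitriol (100%) and DMSO (0%).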

[12] = target: Thyroid hormone receptor beta (Homo sapiens) (UniProt P10828); experiment: qHTS assay for small molecule antagonists of thyroid hormone receptor beta signaling (AID 588547; active means well fitted inhibition curve with a large enough effect in the signal ratio, with a control signal flat, not every such curve was filed as active; the % refers to the signal ratio;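 further: cells stimulated with 0.4 nM T3 agonist during compound exposure; series mostly up to about 77 µM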); conditions: TR-UAS-bla HEK293, beta-lactamase ratio, antagonist mode, 18 h
In short: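 Inhibition of T3-driven (0.4nM final) beta-lactamase reporter activity was measured over 0.59 nM to 92 uM compound after 18 h at 37 C. The cells were GripTite HEK293 TR-UAS-bla in charcoal/dextran-stripped serum, with CCF4 ratio read-out and IC50 from Hill fits.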

[13] = qHTS assay for small molecule activators of the p53 signaling pathway (AID 651743; active means well fitted activation curve with a large enough effect in the signal ratio, not every such curve was filed as active; the % refers to the signal ratio; further: series mostly up to about 92 µM); conditions: HCT-116 p53RE-bla, beta-lactamase FRET ratio, 16 h; activation: stronger effect = higher value
In short: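 Read-out is fluorescence intensity from the LiveBLAzer B/G FRET substrate, added for 2 hours at room temperature after HCT-116 p53RE-bla cells had been incubated with compounds for 16 hours at 37 C.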

[14] = qHTS assay for small molecule disruptors of the mitochondrial membrane potential - 5 hr assay (AID 651755; calls by dose curve; further: nearly all actives have a fitted effect of over 40% in size)
In short: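 HepG2, 2,000 cells/well, overnight attach; cpd or DMSO 5 hr, 37C/5% CO2; Mito-MPS 30 min 37C; fluor 490/535 + 540/590 nm.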

[15] = target: Tumor necrosis factor (Homo sapiens) (UniProt P01375); experiment: qHTS assay to identify small molecules that stimulate Tumor Necrosis Factor-alpha (TNF-alpha) secretion (AID 651757; active means well fitted curve in the direction sought with a large enough effect in the signal ratio; the % refers to the signal ratio)
In short: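 THP-1 cells (3000/well) exposed to compounds 17 hrs at 37 C. Secreted TNF-alpha detected by HTRF with cryptate- and XL665-labeled anti-TNF-alpha antibodies after 3 hr at room temperature.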

[16] = target: Nuclear receptor subfamily 1 group I member 2 (Rattus norvegicus) (UniProt Q9R1A7); experiment: qHTS assay for small molecule activators of the rat pregnane X receptor (rPXR) signaling pathway (AID 651751; call rule not given here); conditions: rPXR reporter cells, luciferase (One-Glo), 24 h
[17] = target: Cytochrome P450 3A4 (Homo sapiens) (UniProt P08684); experiment: qHTS Assay for Inhibitors and Substrates of Cytochrome P450 3A4 (AID 884); further: series mostly up to about 57 µM; nearly all actives have a fitted effect of over 50% in size
In short: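 20 nM human CYP3A4 with 25 uM Luciferin-PPXE (at KM) in 200 mM KPO4, preincubated 10 min with compound; NADPH regeneration started a 60 min RT reaction. Luciferin detected by luminescence, normalized to 57 uM ketoconazole as full inhibition.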

[18] = target: Glucocorticoid receptor (Homo sapiens) (UniProt P04150); experiment: qHTS assay for small molecule antagonists of glucocorticoid receptor signaling (AID 588533; active means well fitted inhibition curve with a large enough effect in the signal ratio, with a control signal flat, not every such curve was filed as active; the % refers to the signal ratio;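 further: cells stimulated with 2 nM dexamethasone as agonist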; further: potency means the concentration at half of the fitted maximal effect)
In short: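 Antagonist-mode qHTS: compound titrations added to GRE-bla HeLa cells, then dexamethasone 2 nM final; 18 h, 37 C. CCF4 FRET fluorescence normalized to dexamethasone and DMSO; IC50 from Hill fit.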

[19] = target: Peroxisome proliferator-activated receptor gamma (Homo sapiens) (UniProt P37231); experiment: qHTS assay for small molecule agonists of peroxisome proliferator-activated receptor gamma signaling (AID 588536; active means well fitted curve in the direction sought with a large enough effect in the signal ratio, with a control signal flat, not every such curve was filed as active; the % refers to the signal ratio)
In short: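 HEK293 UAS-bla reporter line, 1% charcoal/dextran FBS; titration, 16 h, 37 C; CCF4 loading 2 h RT; fluorescence 460/530 nm. Normalized to rosiglitazone 2 uM = 100%, DMSO = 0%.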

Sequence of Peroxisome proliferator-activated receptor gamma (Homo sapiens) (P37231 whole entry, looked up): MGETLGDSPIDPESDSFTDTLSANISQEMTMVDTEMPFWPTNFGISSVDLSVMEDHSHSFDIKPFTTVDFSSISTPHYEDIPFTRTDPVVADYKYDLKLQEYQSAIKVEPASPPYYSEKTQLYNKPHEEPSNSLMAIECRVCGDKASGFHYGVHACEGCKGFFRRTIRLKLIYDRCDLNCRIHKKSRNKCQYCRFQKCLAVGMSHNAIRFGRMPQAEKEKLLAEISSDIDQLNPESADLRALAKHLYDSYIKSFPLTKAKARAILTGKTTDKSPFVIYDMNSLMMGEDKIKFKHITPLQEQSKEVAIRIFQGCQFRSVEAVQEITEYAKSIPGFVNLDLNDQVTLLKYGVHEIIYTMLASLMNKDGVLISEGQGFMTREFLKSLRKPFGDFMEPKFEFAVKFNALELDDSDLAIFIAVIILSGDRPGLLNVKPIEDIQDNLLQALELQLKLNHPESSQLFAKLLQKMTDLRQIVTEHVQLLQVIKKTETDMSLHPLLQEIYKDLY
Sequence of Glucocorticoid receptor (Homo sapiens) (P04150 whole entry, looked up): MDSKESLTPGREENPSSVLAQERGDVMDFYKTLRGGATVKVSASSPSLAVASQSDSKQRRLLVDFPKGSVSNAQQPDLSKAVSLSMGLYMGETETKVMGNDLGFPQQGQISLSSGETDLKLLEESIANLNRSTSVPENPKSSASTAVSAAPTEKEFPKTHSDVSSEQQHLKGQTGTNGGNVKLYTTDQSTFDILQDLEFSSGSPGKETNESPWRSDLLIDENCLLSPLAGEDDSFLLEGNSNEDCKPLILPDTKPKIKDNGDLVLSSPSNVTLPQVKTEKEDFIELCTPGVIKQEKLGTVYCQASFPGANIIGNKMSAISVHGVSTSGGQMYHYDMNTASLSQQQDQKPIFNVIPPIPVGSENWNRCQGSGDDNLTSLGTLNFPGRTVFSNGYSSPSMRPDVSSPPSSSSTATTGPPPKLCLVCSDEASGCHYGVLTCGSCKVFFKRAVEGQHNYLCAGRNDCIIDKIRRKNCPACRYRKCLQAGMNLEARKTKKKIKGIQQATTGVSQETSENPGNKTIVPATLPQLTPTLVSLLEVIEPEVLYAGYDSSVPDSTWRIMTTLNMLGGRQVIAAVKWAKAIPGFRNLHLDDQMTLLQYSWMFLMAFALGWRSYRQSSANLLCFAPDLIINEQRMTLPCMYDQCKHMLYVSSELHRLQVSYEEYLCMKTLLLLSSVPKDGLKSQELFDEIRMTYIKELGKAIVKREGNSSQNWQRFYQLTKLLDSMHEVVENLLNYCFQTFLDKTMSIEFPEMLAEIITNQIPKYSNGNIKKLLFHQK
Sequence of Vitamin D3 receptor (Homo sapiens) (P11473 whole entry, looked up): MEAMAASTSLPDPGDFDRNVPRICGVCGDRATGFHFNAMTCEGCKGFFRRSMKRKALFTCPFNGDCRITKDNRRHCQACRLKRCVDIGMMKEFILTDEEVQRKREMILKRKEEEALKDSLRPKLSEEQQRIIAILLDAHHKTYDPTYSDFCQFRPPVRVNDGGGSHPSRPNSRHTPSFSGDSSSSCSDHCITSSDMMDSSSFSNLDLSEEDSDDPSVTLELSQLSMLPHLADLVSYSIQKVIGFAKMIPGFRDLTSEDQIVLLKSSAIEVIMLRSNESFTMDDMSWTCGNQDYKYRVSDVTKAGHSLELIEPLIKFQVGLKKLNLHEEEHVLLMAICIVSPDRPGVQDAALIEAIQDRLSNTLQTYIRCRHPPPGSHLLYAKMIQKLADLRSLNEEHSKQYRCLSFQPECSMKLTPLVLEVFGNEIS
Sequence of Thyroid hormone receptor beta (Homo sapiens) (P10828 whole entry, looked up): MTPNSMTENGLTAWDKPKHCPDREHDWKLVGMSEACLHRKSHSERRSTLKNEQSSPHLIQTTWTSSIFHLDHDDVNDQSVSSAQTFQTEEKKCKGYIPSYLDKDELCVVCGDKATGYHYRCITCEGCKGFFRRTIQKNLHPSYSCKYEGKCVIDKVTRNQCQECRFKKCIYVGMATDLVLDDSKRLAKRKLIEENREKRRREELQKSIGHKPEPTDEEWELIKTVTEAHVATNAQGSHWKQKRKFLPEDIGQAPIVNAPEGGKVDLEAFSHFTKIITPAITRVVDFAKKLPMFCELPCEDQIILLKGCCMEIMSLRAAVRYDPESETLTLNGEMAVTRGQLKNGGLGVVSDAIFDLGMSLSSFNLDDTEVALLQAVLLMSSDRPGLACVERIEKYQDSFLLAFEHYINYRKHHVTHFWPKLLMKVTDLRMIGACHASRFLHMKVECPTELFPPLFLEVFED
Sequence of Nuclear receptor subfamily 1 group I member 2 (Rattus norvegicus) (Q9R1A7 whole entry, looked up): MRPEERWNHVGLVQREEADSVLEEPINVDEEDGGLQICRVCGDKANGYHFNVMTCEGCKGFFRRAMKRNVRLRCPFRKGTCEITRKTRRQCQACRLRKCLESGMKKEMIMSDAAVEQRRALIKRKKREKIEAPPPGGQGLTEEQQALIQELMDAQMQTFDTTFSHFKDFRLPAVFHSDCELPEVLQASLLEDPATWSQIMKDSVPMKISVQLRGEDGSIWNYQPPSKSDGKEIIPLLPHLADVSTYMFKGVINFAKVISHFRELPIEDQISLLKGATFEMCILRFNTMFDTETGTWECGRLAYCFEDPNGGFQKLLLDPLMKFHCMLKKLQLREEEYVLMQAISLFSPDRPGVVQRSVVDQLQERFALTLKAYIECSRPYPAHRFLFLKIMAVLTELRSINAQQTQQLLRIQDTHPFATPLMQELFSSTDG
Sequence of Tumor necrosis factor (Homo sapiens) (P01375 whole entry, looked up): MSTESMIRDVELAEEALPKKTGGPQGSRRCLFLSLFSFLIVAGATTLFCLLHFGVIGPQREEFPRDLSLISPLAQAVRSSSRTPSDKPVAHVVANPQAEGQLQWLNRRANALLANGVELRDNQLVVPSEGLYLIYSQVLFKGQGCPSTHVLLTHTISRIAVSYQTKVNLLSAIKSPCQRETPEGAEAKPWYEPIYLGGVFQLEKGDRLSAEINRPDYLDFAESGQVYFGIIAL
Sequence of Cytochrome P450 3A4 (Homo sapiens) (P08684 whole entry, looked up): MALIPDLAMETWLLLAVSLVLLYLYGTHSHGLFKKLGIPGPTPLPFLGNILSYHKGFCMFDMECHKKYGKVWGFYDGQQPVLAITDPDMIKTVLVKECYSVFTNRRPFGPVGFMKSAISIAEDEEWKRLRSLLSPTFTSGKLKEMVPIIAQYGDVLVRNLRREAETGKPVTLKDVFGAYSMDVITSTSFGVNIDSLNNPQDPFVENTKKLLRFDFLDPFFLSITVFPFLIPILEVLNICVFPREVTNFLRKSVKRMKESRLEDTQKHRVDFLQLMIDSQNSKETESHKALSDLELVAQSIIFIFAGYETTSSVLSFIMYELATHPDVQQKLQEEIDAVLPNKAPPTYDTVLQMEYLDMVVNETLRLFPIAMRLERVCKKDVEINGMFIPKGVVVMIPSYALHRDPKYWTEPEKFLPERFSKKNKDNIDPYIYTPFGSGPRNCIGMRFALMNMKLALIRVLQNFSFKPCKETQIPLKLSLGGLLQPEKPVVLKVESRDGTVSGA

Row | SMILES | outcome [1] | outcome [2] | outcome [3] | Potency [4] | Potency [5] | Potency [6] | Potency [7] | Potency [8] | Potency [9] | activation [10] | outcome [11] | activity change % (negative = inhibition) [12] | activation [13] | Potency [14] | outcome [15] | max response [16] | Potency [17] | Potency [18] | outcome [19]
1 | COc1c2ccoc2cc2oc(=O)ccc12 | inactive | inactive | inactive | inactive | inactive | inactive | inactive | inactive | inactive | 3.88% | inactive | 16.2% | 6.05% | inactive | inactive | 2.12% | – | – | –
2 | CN(C)CCCCCCN(C)C | inactive | inactive | inactive | inactive | inactive | inactive | inactive | inactive | inactive | – | inactive | 5.32% | -2.74% | inactive | inactive | – | inactive | inactive | inactive
3 | COc1ccc2nc(N)sc2c1 | inactive | inactive | inactive | inactive | inactive | inactive | inactive | inactive | inactive | -7.22% and -9.63% | inactive | -0.575% and 14.1% | – | inactive | – | – | – | inactive | inactive
4 | CCCCCCCCCCCCCCC1CO1 (stereo not given) | inactive | inactive | inactive | inactive | – | inactive | inactive | inactive | inactive | 1.74% and -2.57% | inactive | 8.79% | 0.526% and -2.5% | – | inactive | -5.5% and 2.15% | inactive | inactive | inactive
5 | C=CC(=O)OCCOCCOCCOCCOC(=O)C=C | – | – | inactive | 31.6 µM (active) and 39.8 µM (active) | 20 µM (active) and 25.1 µM (active) | 7.94 µM (active) and 12.6 µM (active) | 10 µM (active) and 15.8 µM (active) | 15.8 µM (active) | 25.1 µM (active) | -5.18% | inactive | – | 28.9% and 15.6% | inactive | inactive | – | inactive | 39.8 µM (active) | –
6 | Cc1ccc([N+](=O)[O-])c(C)c1 | inactive | inactive | inactive | inactive | inactive | inactive | inactive | inactive | inactive | -4.65% and 0.746% | inactive | -7.14% and -11% | 0.814% and -2.3% | inactive | inactive | 3.04% and -0.0498% | inactive | inactive | inactive
7 | CC(C)=CCCC(C)CCO (stereo not given) | inactive | inactive | inactive | inactive | inactive | inactive | inactive | inactive | inactive | 0.913% and 4.62% | – | -8.9% and -1.71% | 0.545% and -1.78% | inactive | inactive | -5.01% and 0.846% | inactive | inactive | inactive
8 | CCCCCCCCO | inactive | inactive | inactive | inactive | – | inactive | – | inactive | inactive | -2.22% and -1.08% | inactive | -10.6% and 5.6% and -2.56% | -2.87% and -7.85% and -0.202% | inactive | inactive | -3.47% and -2.32% and 2.37% | inactive | inactive | inactive
9 | Cc1cccc([N+](=O)[O-])c1C | inactive | inactive | inactive | inactive | inactive | inactive | inactive | inactive | inactive | – | inactive | -0.0299% and -1.89% | -0.524% and 0.427% | inactive | inactive | 1.82% and -0.351% | inactive | – | inactive

Reference: PubChem BioAssay (NCATS)
